Compound activity as filed in PubChem BioAssay.
This is a sample that favours compounds with a hit; in the whole collection about 3.5% have one here.
M1 PAM = human M1 muscarinic receptor positive allosteric modulators, primary screen, CHO-K1 cells, Fluo-8 calcium fluorescence, 1536-well; Muscarinic acetylcholine receptor M1 (Homo sapiens), P11229; CHO-K1 hM1, ACh EC20; 0% = ACh EC20, 100% = maximal ACh; activation, % at 3 µM; 360,000 tested, 0.088% active; in the data active = activation above about 19%, passing the limit was not always enough
Target sequence (P11229 whole entry, looked up): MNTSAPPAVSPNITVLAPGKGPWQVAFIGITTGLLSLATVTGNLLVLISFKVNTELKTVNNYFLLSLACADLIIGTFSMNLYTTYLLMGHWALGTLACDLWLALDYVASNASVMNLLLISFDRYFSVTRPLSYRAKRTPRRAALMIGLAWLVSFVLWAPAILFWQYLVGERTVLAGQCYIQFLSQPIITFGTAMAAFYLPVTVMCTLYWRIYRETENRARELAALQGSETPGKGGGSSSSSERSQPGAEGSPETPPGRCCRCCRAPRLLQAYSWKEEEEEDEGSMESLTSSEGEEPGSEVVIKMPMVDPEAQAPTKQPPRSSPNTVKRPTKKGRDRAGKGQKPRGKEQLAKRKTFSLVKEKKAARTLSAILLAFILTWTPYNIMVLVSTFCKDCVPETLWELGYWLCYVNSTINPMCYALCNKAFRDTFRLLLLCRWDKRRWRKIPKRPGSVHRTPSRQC
Myeloid diff MLP = induction of myeloid progenitor differentiation, primary screen, cell-based, flow cytometry, MLPCN library. ER-HoxA9 myeloid progenitors, lysozyme-GFP differentiation. calls only at 10 µM. 360,000 tested, 1% active. AID 624256, 2012;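 active = normalized GFP-positive differentiation at or above the plate's own cutoff, the solvent-only control mean plus 3 SD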;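 note: cells exposed to compound for four days before flow analysis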
SKN-1 block = suppressors of acrylamide-induced Pgst-4::GFP reporter in worms, primary screen, SKN-1 inhibitor project, whole organism, uHTS, GFP/RFP fluorescence ratio, strain VP596 | C. elegans VP596 Pgst-4::GFP/RFP ratio, 24 h | inhibition, % at 21.8 µM | 360,000 tested, 0.49% active | AID 624304, 2012;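 active = interference check ratio from 0.5 to 1.5 plus GFP to RFP signal ratio inhibition reaching or exceeding a fixed threshold, cut at about 30% in these data, passing the limit was not always enough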
CHRM1 agonist = human M1 muscarinic receptor agonists, primary screen, Fluo-8 calcium fluorescence, CHO-K1 cells, HTS | CHO-K1 hM1, agonist mode; 0% DMSO, 100% acetylcholine EC100 | activation, % at 3 µM | Muscarinic acetylcholine receptor M1 (Homo sapiens), P11229 | 360,000 tested, 0.33% active;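 active = activation above the run's mean compound activation plus 3 SD, cut at about 16% in these data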;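 note: peak over basal fluorescence ratio within a 140 s kinetic read after compound addition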
M1 antag = human M1 muscarinic receptor antagonists, primary screen, CHO-K1 cells, Fluo-8 calcium fluorescence, 1536-well; inhibition, % at 3 µM; Muscarinic acetylcholine receptor M1 (Homo sapiens), P11229; 360,000 tested, 1.3% active; AID 588852, 2011; CHO-K1 hM1, ACh EC80 antagonist;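 active = percent inhibition above its own plate's cutoff, namely the mean of that plate's compound wells plus 3 SD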;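 note: peak over basal fluorescence ratio during 140 s after agonist addition; 0% = ACh EC80 plus DMSO and 100% = DMSO alone without agonist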
ATG4B inh = ATG4B protease inhibitors, primary screen, biochemical, fluorescence, uHTS | Cysteine protease ATG4B (Homo sapiens), Q9Y4P1 | ATG4B cleavage of LC3-PLA2, NBD-HPC fluorescence, 1 h | inhibition, % at 8.33 µM | 340,000 tested, 0.51% active | AID 504462, 2011; in the data active = inhibition above about 40%
Starred values were filed as active, the others as inactive; i = inactive; x = no result shown; + = active, no number; ! = not confirmed by another sample.

SMILES | M1 PAM | Myeloid diff MLP | SKN-1 block | CHRM1 agonist | M1 antag | ATG4B inh
COC(=O)c1ccc(CN2CCC(n3nccc3NC(=O)C3CCCC3)CC2)cc1 | -8 | i | -4 | 21* | 4 | 5
CCc1ccc(NCc2nc(-c3ccccc3)no2)cc1 | 11 | i | 42* | -10 | -17 | 6
CCCn1nc([N+](=O)[O-])c(C(C#N)c2nc3ccccc3o2)c(Cl)c1=O (stereo not drawn) | 7 | i | 13 | -6 | -11 | 84*
CCN(CC)c1ccc(C(=O)NNC(=O)c2cccn2C)cc1 | 6 | i | 14 | -5 | -12 | -2
O=C1NC(=O)N(C2CCCCC2)CC1Br (stereo not drawn) | 11 | i | 17 | 0 | -15 | -3
Nc1ccccc1NC1CCCCC1 | -5 | + | 7 | -4 | 14 | 5
Cc1ccc(S(=O)(=O)NC(=O)NC(=O)N(C)S(=O)(=O)c2ccc(C)cc2)cc1 | 5 | i | -2 | -2 | -2 | -3
CC(=O)NCCn1c(C)cc2ccccc21 | 6 | i | 49* | -1 | -14 | 4
CC(=O)OC(C[N+]1(C)CCCCCC1)c1ccccc1 (stereo not drawn) | -28 | i | 9 | -10 | 57* | -9
CN(CC(=O)Nc1ccccc1C(=O)NC1CC1)Cc1ccc(Cl)s1 | 2 | i | 3 | -5 | -5 | -43
Cc1cc2cc(CNC(=O)C3CC3)ccc2n1C | -1 | i | 40* | -6 | -3 | -4
CC1CCC(NS(=O)(=O)c2ccc(N3CCCC3=O)cc2)CC1 (stereo not drawn) | -21 | i | 2 | 6 | 46* | 2
O=C(CC(=O)c1c(F)cccc1Cl)c1ccccc1O | 2 | i | 2 | 0 | -9 | 2
O=C(CNC(=O)[C@@H]1Cc2ccccc2CN1)NCc1ccco1 | -1 | + | 9 | -3 | 4 | -3
Cc1ccc(C(=O)OCC(=O)NC(=O)c2ccc(C(C)(C)C)cc2)c(O)c1 | -12 | i | 17 | 1 | 34* | -8
O=C(C[n+]1cc(-c2ccccc2)n2c1CCCCC2)c1ccc(Cl)cc1 | 5 | i | 2 | -10 | -7 | 0
CC1=C(C(=O)N(C)C)CC(CC(=O)NCCc2ccccn2)C(=O)N1Cc1ccccc1 (stereo not drawn) | 9 | i | -4 | -3 | -8 | x
CCn1c2c(c(=N)c3c1CCC3)CCCC2 | 2 | i | -7 | -7 | -15 | -4
Cc1cc(C(=O)N2CCC(C)(C(=O)NS(=O)(=O)C3CC3)C2)n(C(C)(C)C)n1 (stereo not drawn) | 10 | i | 17 | -2 | -17 | x
CNC(=O)c1cc(C(=O)c2ccc(Cl)cc2)c(Br)[nH]1 | 3 | i | 5 | 0 | -8 | 3
Cc1cc(C)c(S(=O)(=O)c2ccccc2Cl)c(=O)[nH]1 | 8 | i | -14 | -1 | -4 | -2
O=C1CC(c2ccc(O)c(O)c2)Oc2cc(O)cc(O)c21 (stereo not drawn) | 15 | i | 4 | 2 | -11 | -7
CC(=O)c1ccc(OC(=O)C(CCS(C)(=O)=O)N2C(=O)c3ccccc3C2=O)cc1 (stereo not drawn) | 2 | i | 5 | 0 | -5 | 6
C=CCSc1ncc(-c2ccccc2)cn1 | 5 | i | 73* | -14 | -11 | 12
COc1ccc(C(=O)N2CCCCC2c2cc(C(=O)Nc3cccc(C#N)c3)no2)cc1 (stereo not drawn) | 2 | i | -6 | -3 | -12 | x
SMILES | M1 PAM | Myeloid diff MLP | SKN-1 block | CHRM1 agonist | M1 antag | ATG4B inh
CSc1nnc(N2C(=O)C(O)=C(C(=O)c3ccco3)C2c2ccccc2)s1 (stereo not drawn) | 17 | i | 6 | 4 | -27 | -3
CCOc1ccc(N=Cc2ccc(N(C)C)cc2)c(O)c1 | 4 | i | 51* | -1 | 0 | x
CN(C)c1ccc(-c2csc(C(O)c3ccc(F)c(F)c3)n2)cc1 (stereo not drawn) | -29 | i | 6 | 42* | 42* | x
CC(C)c1nc2c(c(=O)c3ccccc3n2C)c(=O)n1CCc1ccccc1 | -25 | i | 7 | 20* | 34 | 12
COc1ccc(CCNC(=O)c2cc(-c3ccncc3)nc3c(Cl)cccc23)cc1OC | -12 | i | -3 | -3 | 38* | -14
C[C@@H]1CN([C@@H](C)CO)C(=O)CCCn2nncc2CO[C@H]1CN(C)Cc1ccc(Oc2ccccc2)cc1 | -29 | i | 9 | -12 | 40* | x
O=C(NCc1cccnc1)c1cc([N+](=O)[O-])ccc1N1CCOCC1 | 0 | i | 6 | 20* | -1 | -2
Nc1nonc1-n1nnc(C(=O)N/N=C/c2cccs2)c1-c1ccc2c(c1)OCO2 | 9 | i | 10 | 43* | -7 | 0
CCOC(=O)C1CCCN(C(=O)C2c3ccccc3Oc3ccccc32)C1 (stereo not drawn) | -30 | i | 48 | 79* | 35* | -12
Cn1c(CCN2CCN(c3ccccn3)CC2)nc2cc(NS(=O)(=O)c3ccccc3)ccc21 | -23 | i | -3 | 0 | 69* | -9
CCCCC(=O)NNC(=S)NC(=O)c1ccc(C)cc1 | -2 | i | -2 | 39* | 0 | 9
CCN(CC(=O)NCc1cccs1)C(=O)c1ccc(NS(=O)(=O)c2ccc(C(C)=O)cc2)cc1 | 8 | i | -5 | -4 | -12 | -11
CN1C[C@@H]2C(c3ccc(Cl)nc3)C3(c4cccnc4)CC2(C3)[C@H]1c1ccccc1 (stereo partly drawn) | -37 | i | 10 | -14 | 54* | -9
COc1ccc(CN2CCN(S(=O)(=O)c3ccc(NC(C)=O)cc3)CC2)c(OC)c1OC | 5 | + | 16 | -8 | -11 | -4
O=c1[nH]c2ccccc2nc1/C=C/c1ccc(F)cc1 | 2 | + | 6 | -4 | 3 | -6
CC(NC(=O)c1ccco1)C(c1cccs1)N1CCN(c2ccc(F)cc2)CC1 (stereo not drawn) | -18 | i | 0 | -9 | 51* | -7
